The values that follow come from PubChem BioAssay (NCATS).

The subject of assay [1] is HaCat. Description: Cytotoxic Profiling of Annotated Libraries Using Quantitative High-Throughput Screening (AID 1296008). For max response: % is set by controls: 0 for no effect and ±100 for the full control effect. Conditions: Five cell lines viability, CellTiter-Glo ATP luminescence, 48-72 h; max response: stronger effect = lower value. In short, it runs like this:
(§1)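 Cells exposed to compounds for 48 or 72 hr at 37 degrees Celsius. Viability read as ATP-coupled luminescence with CellTiter-Glo after 10 min at room temperature.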

Another assay deals with NIH3T3. Described as above. To be noted: Five cell lines viability, CellTiter-Glo ATP luminescence, 48-72 h; max response: stronger effect = lower value. An outline of the steps: as §1
The test system of another assay is KB-3-1. The assay is described as above. To be noted: Five cell lines viability, CellTiter-Glo ATP luminescence, 48-72 h; max response: stronger effect = lower value. An outline of the steps: as §1
(ATP-based viability assays read luminescence as a measure of living cells.)

For assay [2], the system named is HACAT. Description: qHTS assay to identify novel small-molecules to repurpose for Merkel cell carcinoma treatment (AID 1296009). Conditions: MCC and control cell lines, CellTiter-Glo viability, 72 h; at 44.8 µM (top of the series) unless noted. An outline of the steps: (§2)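 CellTiter-Glo luminescence after 72 hr compound exposure at 37 degree celsius gave cell viability. Libraries NPC and MIPE were run as 8- and 11-point dose responses; RLUs normalized to DMSO (negative) and no-cell (cytotoxicity) controls.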
For orientation: qHTS replaces the single test concentration by a dilution series.

Another assay relates to HEK293T. Described as above. To be noted: MCC and control cell lines, CellTiter-Glo viability, 72 h. In short, it runs like this: as §2

Results filed as inconclusive are left out. The source made the active and inactive calls. Calls come from the whole dose curve; as a rule, active = well fitted inhibition curve with a large enough effect; inconclusive = small, poorly fitted or top-dose-only effect; inactive = flat fitted curve, though single readings scatter.
Note: nearly all actives have a fitted effect of over 60% in size.
Potency is the fitted concentration of half-maximal effect.

Take `C=CC(C)(C)C12CC3C(=O)N4C(CC5(C(C)(C)C=C)c6ccccc6NC45)C(=O)N3C1Nc1ccccc12` (configuration not stated): in the assay with HaCat [1], the Potency was 11.2 µM (active). For the same compound, in the assay with NIH3T3, the max response was 1.64% (inactive).
On to `O=c1nc(-c2ccccn2)sc2ccccc12`, for which the compound was called inactive in the assay with HaCat [1] and with HACAT [2]. Besides, the max response in the assay with KB-3-1 was 3.79% (inactive).
With `Cn1c(CO)c(-c2ccccc2)c2cc([N+](=O)[O-])ccc21`, the max response in the assay on HaCat [1] was -23.7% (inactive); in the assay on NIH3T3, -3.34% (inactive).
For `C/C=C(\C)C(=O)O[C@@H]1[C@@H](C)[C@]2(O)[C@@H]3C=C(C)C(=O)[C@H]3CC(CO)=C[C@H]2C2C(C)(C)[C@@]21OC(=O)C(C)CC` (some centres not stated), the outcome in the assay with HaCat [1] was inactive. The values for the max response with KB-3-1 and with NIH3T3 were 0.342% (inactive) and 4.54% (inactive), respectively. Moreover, in the assay with HACAT [2], the outcome is “inactive [at 17.4 µM]”.
In the case of `CC(=O)C1=CCC2C3CC=C4CC(O)CC(O)C4(C)C3C(O)CC12C` (configuration not stated), the max response with HaCat [1] was 1.07% (inactive). Besides, the outcome in the assay on NIH3T3 was inactive.
Turning to `C=C1CC[C@@H]2[C@](C)(CO)[C@H](O)CC[C@@]2(C)[C@@H]1C/C=C1/C(=O)OCC1OC(=O)/C(=C/CO)C(O)C[C@@H]1C(=C)CC[C@@H]2[C@](C)(CO)[C@H](O)CC[C@]21C` (some centres not stated), the call in the assay on HaCat [1] and in the assay with KB-3-1 was inactive. In addition, the outcome with HACAT [2] was “inactive [at 17.4 µM]”.
For the compound `C=C1CC[C@@H](O)[C@]2(C)C[C@H]3OC(=O)C(=C)[C@H]3CC12` (some centres not stated), the compound was classed as inactive in the assay with HaCat [1] and in the assay on HACAT [2]. In addition, the max response in the assay with KB-3-1 was 1.13% (inactive).
For `C[C@@H](c1ccc2nccn2c1)n1nnc2ncc(-c3cnn(C)c3)nc21`, the values for the max response with HaCat [1] and in the assay on NIH3T3 were -13% (inactive) and -14.7% (inactive), respectively.
Take `C=C1C(=O)O[C@@H]2/C=C(\CO)CC/C=C(/C=O)C[C@H](O)[C@@H]12`: the max response with HaCat [1] is -0.314% (inactive). The compound was classed as inactive with KB-3-1. Also, the Potency in the assay on HEK293T is 18.4 µM (active).
Turning to `Cc1cc(C(=O)Nc2cc(Oc3ccc4nc(NC(=O)C5CC5)cn4n3)ccc2C)n(C)n1`, the Potency in the assay on HaCat [1] was 18.4 µM (active); with NIH3T3, 5.17 µM (active).
`C/C=C(\C)[C@@H]1C(C)=C[C@@H]2[C@H]([C@@H]1/C=C/C=C/C(=O)O)[C@@H](C)CC[C@@H]2O`: the result with HaCat [1] and in the assay on HACAT [2] was inactive. Moreover, in the assay on KB-3-1, the Potency is 8.05 µM (active).
Take `COc1cc(C#N)ccc1S(=O)(=O)Nc1ccc2c(c1)cc(C)c(=O)n2C`: the max response in the assay on HaCat [1] is -9.16% (inactive); in the assay with NIH3T3, -0.625% (inactive).
For the compound `Cc1ccc(C)c(NS(=O)(=O)c2cc(C(=O)Nc3ccccc3-c3ccccc3)ccc2C)c1`, the results for the max response in the assay on HaCat [1] and with NIH3T3 were -22.2% (inactive) and -13.7% (inactive), respectively.
With `CCC(=O)OCC(=O)[C@@]1(OC(=O)CC)[C@@H](C)C[C@H]2[C@@H]3CCC4=CC(=O)C=C[C@]4(C)[C@@]3(Cl)[C@@H](O)C[C@@]21C`, the max response with KB-3-1 is -12.3% (inactive).
On to `Cc1ccc(NC(=O)N2CCN(c3nc(N)nc4sc(-c5cccnc5)nc34)CC2)cc1`, for which, in the assay on KB-3-1, the max response is -18.9% (inactive). For the same compound, the Potency with NIH3T3 was 2.91 µM (active).
`C=C1C(=O)OC2/C=C(\C)CC/C=C(\C)CC(OC(C)=O)C12` (configuration not stated): the max response in the assay with KB-3-1 was 3.33% (inactive). In addition, the Potency in the assay on NIH3T3 is 23.1 µM (active).
Consider `Cc1ccc(-c2c(C(=O)CCl)n(CCCO)c3ncnc(N)c23)cc1`, for which the max response with KB-3-1 was -3.1% (inactive).
In the case of `N#Cc1ccc(COc2ccc(-c3cccc4nc(NC(=O)C5CC5)nn34)cc2)cn1`, the max response in the assay on KB-3-1 was -6.55% (inactive). In addition, in the assay with NIH3T3, the Potency is 20.6 µM (active).
As to `OC(CN1CCCCC1)c1cc(-c2ccccc2)on1` (configuration not stated), the max response in the assay with KB-3-1 was -12.7% (inactive).
For the compound `C=C[C@@]1(C)CCC2C(=CCC3[C@]2(C)CCC[C@@]3(C)C(=O)O)C1` (some centres not stated), the max response was -10.5% (inactive) with KB-3-1 and -28.5% (inactive) with NIH3T3.
On to `C=C(C)[C@@H]1CC=C(COC(=O)NC(=O)c2ncn3c(=O)n(C)nnc23)CC1`, for which the Potency in the assay on NIH3T3 was 18.4 µM (active).
`COc1cc(CCO)ccc1O[C@@H]1O[C@H](CO)[C@@H](O)[C@H](O)[C@H]1O`: the figures for the max response in the assay with KB-3-1 and in the assay on NIH3T3 were 7.87% (inactive) and -23.9% (inactive), respectively.
With `CC(=O)OCC(=O)[C@@]1(O)[C@H](C)C[C@H]2[C@@H]3C[C@H](F)C4=CC(=O)C=C[C@]4(C)[C@H]3[C@@H](O)C[C@@]21C`, the max response with KB-3-1 was 23.1% (inactive).
Regarding `C=C1C(=O)O[C@@H]2C[C@]3(C)[C@@H](CCC(C)O)[C@@H]3C[C@H]12` (some centres not stated), in the assay on KB-3-1, the compound was called inactive. The max response with NIH3T3 was -15.1% (inactive).
The like results for `C=C1C(=O)O[C@@H]2C[C@H](C)[C@@H]3CC(=O)[C@H](O)[C@@]3(C)C[C@H]12` were, in that order, “inactive” and -22.8% (inactive).
With `CCCCCCCC/C=C\CCCCCCCC(=O)OC[C@@H](O)[C@H]1OC[C@H](O)[C@H]1O`, the max response with KB-3-1 was -11.7% (inactive).
Take `Cc1ccc(S(=O)(=O)N2CCC[C@H]2c2ccc(F)cc2)cc1`: the figures for the max response in the assay on KB-3-1 and in the assay on NIH3T3 were -12.3% (inactive) and -13.3% (inactive), respectively.
The like results for `C=C1C(=O)O[C@H]2C1CCC(C)=C1C(=O)C=C(C)[C@@]12O` (some centres not stated) were, in that order, -10.7% (inactive) and -6.36% (inactive).
